Laboratory results from PubChem BioAssay (NCI).
Compounds without any hit were thinned out: in the full panel of roughly 79,000, 15% have a hit. Unmarked numbers belong to inactive results. The source made the active and inactive calls. Cut-off read from the data, not from the text of the source: active = growth inhibition above about 70%; inactive = the rest.

Assays:
[1] = NCI Yeast Anticancer Drug Screen. Data for the wt1 strain (AID 149);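 note: 0% = growth of vehicle-treated wt1 cultures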; details: S. cerevisiae wt1 strain (SPY 50644) growth inhibition, hits give high values
How it was run: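 Measured: growth of wt1 yeast under compound versus vehicle treatment, reported as inhibition.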

[2] = NCI Yeast Anticancer Drug Screen. Data for the rad50EPP+ strain (AID 151);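 note: 0% = growth of vehicle-treated control cultures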; details: S. cerevisiae rad50 mutant strain, hits give high values
How it was run: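 rad50EPP+ yeast treated with test compounds. Readout: growth vs vehicle control.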

[3] = NCI Yeast Anticancer Drug Screen. Data for the mgt1 strain (AID 153); details: S. cerevisiae mgt1 mutant growth inhibition, hits give high values
How it was run: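 Growth inhibition relative to vehicle controls was scored for the mgt1 yeast strain after compound exposure.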

[4] = NCI Yeast Anticancer Drug Screen. Data for the rad50 strain (AID 155);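 note: 0% = growth of vehicle-only cultures of the same strain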; details: S. cerevisiae rad50 strain growth inhibition, hits give high values
How it was run: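 Growth of the mutant yeast was measured after compound exposure and referenced to vehicle-treated cultures.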

[5] = NCI Yeast Anticancer Drug Screen. Data for the mec2-1 strain (AID 157); details: S. cerevisiae mec2-1 strain, hits give high values
How it was run: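 Growth inhibition is read against vehicle-treated controls after compound exposure of the mec2-1 yeast strain, which is defective in DNA damage repair or cell cycle control.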

[6] = NCI Yeast Anticancer Drug Screen. Data for the rad14 strain (AID 159);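 note: 0% = growth of vehicle-treated control cultures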; details: S. cerevisiae rad14 strain growth inhibition, hits give high values
How it was run: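 Here, inhibition of yeast growth was measured after compound exposure, using a strain with a genetic defect in DNA damage repair and vehicle-treated cultures as the reference.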

[7] = NCI Yeast Anticancer Drug Screen. Data for the sgs1 mgt1 strain (AID 161);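 note: 0% = growth of cultures given vehicle only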; details: S. cerevisiae sgs1 mgt1 strain, hits give high values
How it was run: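 This yeast growth screen uses a strain with defined DNA-repair lesions; compound-treated growth is compared with vehicle-treated growth.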

[8] = NCI Yeast Anticancer Drug Screen. Data for the cln2 rad14 strain (AID 165);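 note: 0% = growth equal to vehicle treated cultures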; details: S. cerevisiae cln2 rad14 strain, hits give high values
How it was run: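 Growth inhibition, relative to vehicle-treated controls, is the read-out. The test organism is a yeast strain with defined genetic alterations, cln2 rad14.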

[9] = NCI Yeast Anticancer Drug Screen. Data for the bub3 strain (AID 167); details: S. cerevisiae bub3 mutant strain, hits give high values
How it was run: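 Whole-cell yeast assay. The mutant strain was incubated with compounds, and growth inhibition was determined by comparison with vehicle-treated cells.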

[10] = NCI Yeast Anticancer Drug Screen. Data for the wt2 strain (AID 169);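 note: 0% = growth of vehicle-treated yeast cultures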; details: S. cerevisiae wt2 strain growth inhibition, hits give high values
How it was run: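 Compound exposure of yeast; growth compared with vehicle controls; inhibition reported.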

[11] = NCI Yeast Anticancer Drug Screen. Data for the mlh1 strain (AID 171);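 note: 0% = growth of vehicle-treated control cultures of the same strain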; details: S. cerevisiae mlh1 strain growth inhibition, hits give high values
How it was run: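 Compounds are applied to a genetically altered yeast strain, and its growth is compared with that of vehicle-treated cultures to give percent inhibition.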

[12] = NCI Yeast Anticancer Drug Screen. Data for the sgs1 strain (AID 173);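 note: 0% = growth of vehicle-only control cultures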; details: S. cerevisiae sgs1 mutant, hits give high values
How it was run: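 Compounds applied to genetically altered yeast; growth compared with vehicle-treated cultures to give % inhibition.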

[13] = NCI Yeast Anticancer Drug Screen. Data for the mlh1 rad18 strain (AID 175); details: S. cerevisiae mlh1 rad18 strain growth inhibition, hits give high values
How it was run: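 Cells of a genetically altered yeast strain, deficient in DNA damage repair, were treated with compound. Their growth was then compared with that of vehicle-treated cultures to give inhibition.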

[14] = NCI Yeast Anticancer Drug Screen. Data for the rad18 strain (AID 177); details: S. cerevisiae rad18 mutant growth inhibition, hits give high values
How it was run: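 Compounds are applied to a repair-deficient yeast strain, and growth is compared with that of vehicle-treated cultures to give percent inhibition.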

[15] = NCI Yeast Anticancer Drug Screen. Data for the CLN2oe strain (AID 163);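 note: 0% = growth of vehicle-only control cultures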; details: S. cerevisiae CLN2oe strain, hits give high values
How it was run: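 Compound-treated yeast; growth vs vehicle ctrl = % inhibition. Genetically altered strain (cell-cycle control).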

[16] = at 5.0 µM (retest, dose inferred, filed as 0.5)
[17] = at 50.0 µM (retest, dose inferred, filed as 5.0)

CN(C)N=Nc1ccc(NC=O)cc1
growth inhibition ([1]; at 1.2 µM): -2% | growth inhibition ([1]; at 3.7 µM): 1% | growth inhibition ([1]; at 11.0 µM): 9% | growth inhibition ([1]; at 33.0 µM): 92% (active) | growth inhibition ([1]; at 100.0 µM): 99% (active) | growth inhibition ([2]; at 1.2 µM): 11% | growth inhibition ([2]; at 3.7 µM): 6% | growth inhibition ([2]; at 11.0 µM): 8% | growth inhibition ([2]; at 33.0 µM): 86% (active) | growth inhibition ([2]; at 100.0 µM): 98% (active) | growth inhibition ([3]; at 1.2 µM): 20% | growth inhibition ([3]; at 3.7 µM): 27% | growth inhibition ([3]; at 11.0 µM): 23% | growth inhibition ([3]; at 33.0 µM): 88% (active) | growth inhibition ([3]; at 100.0 µM): 99% (active) | growth inhibition ([4]; at 1.2 µM): 5% | growth inhibition ([4]; at 3.7 µM): 4% | growth inhibition [4, 16]: 23% | growth inhibition ([4]; at 11.0 µM): 17% | growth inhibition ([4]; at 33.0 µM): 97% (active) | growth inhibition [4, 17]: 67% | growth inhibition ([4]; at 50.0 µM): 89.7% (active) | growth inhibition ([4]; at 100.0 µM): 99% (active) | growth inhibition ([5]; at 1.2 µM): 0% | growth inhibition ([5]; at 3.7 µM): 13% | growth inhibition [5, 16]: 23% | growth inhibition ([5]; at 11.0 µM): 20% | growth inhibition ([5]; at 33.0 µM): 90% (active) | growth inhibition [5, 17]: 47% | growth inhibition ([5]; at 50.0 µM): 91.8% (active) | growth inhibition ([5]; at 100.0 µM): 99% (active) | growth inhibition ([6]; at 1.2 µM): 6% | growth inhibition ([6]; at 3.7 µM): 3% | growth inhibition ([6]; at 11.0 µM): 9% | growth inhibition ([6]; at 33.0 µM): 77% (active) | growth inhibition ([6]; at 100.0 µM): 98% (active) | growth inhibition [7, 16]: -7% | growth inhibition [7, 17]: -44% | growth inhibition ([7]; at 50.0 µM): 66.2% | growth inhibition [8, 16]: -7% | growth inhibition [8, 17]: -19% | growth inhibition ([8]; at 50.0 µM): 85.2% (active) | growth inhibition ([9]; at 1.2 µM): 15% | growth inhibition ([9]; at 3.7 µM): 18% | growth inhibition [9, 16]: -3% | growth inhibition ([9]; at 11.0 µM): 27% | growth inhibition ([9]; at 33.0 µM): 94% (active) | growth inhibition [9, 17]: -22% | growth inhibition ([9]; at 50.0 µM): 78.7% (active) | growth inhibition ([9]; at 100.0 µM): 99% (active) | growth inhibition ([10]; at 1.2 µM): 18% | growth inhibition ([10]; at 3.7 µM): 9% | growth inhibition ([10]; at 11.0 µM): 14% | growth inhibition ([10]; at 33.0 µM): 96% (active) | growth inhibition ([10]; at 100.0 µM): 99% (active) | growth inhibition ([11]; at 1.2 µM): 2% | growth inhibition ([11]; at 3.7 µM): -7% | growth inhibition ([11]; at 11.0 µM): 6% | growth inhibition ([11]; at 33.0 µM): 91% (active) | growth inhibition ([11]; at 100.0 µM): 99% (active) | growth inhibition ([12]; at 1.2 µM): 2% | growth inhibition ([12]; at 3.7 µM): -5% | growth inhibition ([12]; at 11.0 µM): 8% | growth inhibition ([12]; at 33.0 µM): 93% (active) | growth inhibition ([12]; at 100.0 µM): 99% (active) | growth inhibition [13, 16]: 32% | growth inhibition [13, 17]: 65% | growth inhibition ([13]; at 50.0 µM): 87.4% (active) | growth inhibition ([14]; at 1.2 µM): 19% | growth inhibition ([14]; at 3.7 µM): 24% | growth inhibition ([14]; at 11.0 µM): 35% | growth inhibition ([14]; at 33.0 µM): 98% (active) | growth inhibition ([14]; at 100.0 µM): 99% (active)

COC1=C(N=[N+]=[N-])C(=O)c2ncccc2C1=O
growth inhibition ([1]; at 1.2 µM): 3% | growth inhibition ([1]; at 3.7 µM): 6% | growth inhibition ([1]; at 11.0 µM): 10% | growth inhibition ([1]; at 33.0 µM): 52% | growth inhibition ([1]; at 100.0 µM): 92% (active) | growth inhibition ([2]; at 1.2 µM): 31% | growth inhibition ([2]; at 3.7 µM): 60% | growth inhibition ([2]; at 11.0 µM): 89% (active) | growth inhibition ([2]; at 33.0 µM): 94% (active) | growth inhibition ([2]; at 100.0 µM): 95% (active) | growth inhibition ([3]; at 1.2 µM): 10% | growth inhibition ([3]; at 3.7 µM): 7% | growth inhibition ([3]; at 11.0 µM): 31% | growth inhibition ([3]; at 33.0 µM): 81% (active) | growth inhibition ([3]; at 100.0 µM): 94% (active) | growth inhibition ([4]; at 1.2 µM): 56% | growth inhibition ([4]; at 3.7 µM): 84% (active) | growth inhibition [4, 16]: 86% (active) | growth inhibition ([4]; at 11.0 µM): 93% (active) | growth inhibition ([4]; at 33.0 µM): 94% (active) | growth inhibition [4, 17]: 95% (active) | growth inhibition ([4]; at 50.0 µM): 82.2% (active) | growth inhibition ([4]; at 100.0 µM): 95% (active) | growth inhibition ([5]; at 1.2 µM): 6% | growth inhibition ([5]; at 3.7 µM): 38% | growth inhibition [5, 16]: 38% | growth inhibition ([5]; at 11.0 µM): 68% | growth inhibition ([5]; at 33.0 µM): 93% (active) | growth inhibition [5, 17]: 94% (active) | growth inhibition ([5]; at 50.0 µM): 85.5% (active) | growth inhibition ([5]; at 100.0 µM): 96% (active) | growth inhibition ([6]; at 1.2 µM): -2% | growth inhibition ([6]; at 3.7 µM): 10% | growth inhibition ([6]; at 11.0 µM): 44% | growth inhibition ([6]; at 33.0 µM): 91% (active) | growth inhibition ([6]; at 100.0 µM): 96% (active) | growth inhibition ([15]; at 1.2 µM): -5% | growth inhibition ([15]; at 3.7 µM): 13% | growth inhibition ([15]; at 11.0 µM): 26% | growth inhibition ([15]; at 33.0 µM): 69% | growth inhibition ([15]; at 100.0 µM): 95% (active) | growth inhibition [8, 16]: 24% | growth inhibition [8, 17]: 93% (active) | growth inhibition ([8]; at 50.0 µM): 80.5% (active) | growth inhibition ([9]; at 1.2 µM): 7% | growth inhibition ([9]; at 3.7 µM): 18% | growth inhibition [9, 16]: -4% | growth inhibition ([9]; at 11.0 µM): 18% | growth inhibition ([9]; at 33.0 µM): 72% (active) | growth inhibition [9, 17]: 88% (active) | growth inhibition ([9]; at 50.0 µM): 78% (active) | growth inhibition ([9]; at 100.0 µM): 94% (active) | growth inhibition ([10]; at 1.2 µM): -55% | growth inhibition ([10]; at 3.7 µM): -12% | growth inhibition ([10]; at 11.0 µM): 49% | growth inhibition ([10]; at 33.0 µM): 92% (active) | growth inhibition ([10]; at 100.0 µM): 95% (active) | growth inhibition ([11]; at 1.2 µM): 10% | growth inhibition ([11]; at 3.7 µM): 6% | growth inhibition ([11]; at 11.0 µM): 21%
